From PubChem BioAssay (NCATS)
Records with an inconclusive call do not appear. A number with no mark means an inactive call. Active and inactive are the calls of the source. The call rests on the fitted dose curve; in most records, active means well fitted inhibition curve with a large enough effect; inconclusive means small, poorly fitted or top-dose-only effect; inactive means no such curve, though single readings can be large or run the other way.

Test: qHTS assay for measurement of the activity of small molecule inhibitors on Zika virus induced Caspase-3 activity in human iPSC derived neural progenitor cells (hNPCs) (AID 1224857); further: % of control where 0% means no effect; nearly all actives have a fitted effect of over 65% in size
Settings: hNPCs ZIKV-induced caspase-3/7, Caspase-Glo luminescence, 6 h; series mostly up to 45.7 µM
Outline: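 Pretreat hNPCs with compound 1 h; infect ZIKV 2 FFU/cell; 6 h 37 C, 5% CO2; Caspase-Glo 3/7, 30 min RT; luminescence; normalize to no-virus and virus-only wells.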

Structure (SMILES)	outcome	activity change, negative = inhibition
CN1CCN(C2Cc3ccccc3Sc3ccc(Cl)cc32)CC1 (centres undefined)	inactive	
COc1ccccc1O	inactive	
CC(=O)NC(Cc1ccccc1)C(=O)O (centres undefined)	inactive	
C[C@H]1O[C@@H](n2cc(F)c(=O)[nH]c2=O)[C@H](O)[C@@H]1O	inactive	
CC(=O)c1ccc2c(c1)N(CCCN(C)C)c1ccccc1S2	inactive	
CCCCN(CCCC)CCCOC(=O)c1ccc(N)cc1	inactive	
NS(=O)(=O)c1cc2c(cc1Cl)NC(CSCc1ccccc1)=NS2(=O)=O	inactive	
COc1ccc2cc1Oc1cc3c(cc1OC)CC[N+](C)(C)[C@H]3Cc1ccc(cc1)Oc1c(OC)c(OC)cc3c1[C@@H](C2)[N+](C)(C)CC3	inactive	
CCCCOC(=O)c1ccc(O)cc1	inactive	
CC[N+](CC)(CC)CCOc1ccc(/C=C/c2ccccc2)cc1	inactive	
N[C@H](C(=O)O)c1ccc(O)cc1	inactive	
C[C@H](N)[C@H](O)c1cccc(O)c1	inactive	
CCN(CC)C(=O)Nc1ccc(OCC(O)CNC(C)(C)C)c(C(C)=O)c1 (centres undefined)	inactive	
CCCCN1CCCC[C@H]1C(=O)Nc1c(C)cccc1C	inactive	
O=C1NC(=O)[C@@]2(CCOc3ccc(F)cc32)N1	inactive	
CC(C)(O)c1ccccc1CC[C@@H](SCC1(CC(=O)O)CC1)c1cccc(/C=C/c2ccc3ccc(Cl)cc3n2)c1	inactive	
CCOc1ccc2ccccc2c1C(=O)N[C@@H]1C(=O)N2[C@@H]1SC(C)(C)[C@@H]2C(=O)O	inactive	

Structure (SMILES)	outcome	activity change, negative = inhibition
COc1cc(C)c(Cc2cnc(N)nc2N)cc1OC	inactive	
C[C@@H]1CN(c2c(F)c(F)c3c(=O)c(C(=O)O)cn(C4CC4)c3c2F)C[C@H](C)N1	inactive	
C[C@](N)(Cc1ccc(O)cc1)C(=O)O	inactive	
c1ccc2c(CC3=NCCN3)cccc2c1	inactive	
O=C1OC(OC(=O)c2cccnc2Nc2cccc(C(F)(F)F)c2)c2ccccc21 (centres undefined)	inactive	
CC1(C)OC(=O)NC1=O	inactive	
CN1CCOC(c2ccccc2)c2ccccc2C1 (centres undefined)	inactive	
CCN(CC)CCSC(=O)C(c1ccccc1)c1ccccc1	inactive	
CCCCCCCCCCCCOS(=O)(=O)O	inactive	
O=C(O)c1ccccn1	inactive	
C[C@@H]1CCN(C(=O)[C@H](CCCN=C(N)N)NS(=O)(=O)c2cccc3c2NC[C@H](C)C3)[C@@H](C(=O)O)C1	inactive	
NC(=O)NC(=O)Cc1ccccc1	inactive	
CCN(CC)CCNC(C(=O)OCCC(C)C)c1ccccc1 (centres undefined)	inactive	
Cc1cccc(C)c1NC(=O)CN(CC(=O)O)CC(=O)O	inactive	
CCOC(=O)[C@H](CCc1ccccc1)N[C@@H](C)C(=O)N1C(=O)N(C)C[C@H]1C(=O)O	inactive	
CN1CCCCC1CCN1c2ccccc2Sc2ccc(S(C)=O)cc21 (centres undefined)	inactive	
NCCNCCNCCNCCN		-1.07% [at 9.06 µM]
